# Experimental data reported in PubChem BioAssay (NCI).
# Compounds without any hit were thinned out: in the full panel of roughly 79,000, 15% have a hit. A number with no mark means an inactive call. Calls of active or inactive are those of the source. Rule as the data show it: active = growth inhibition above about 70%; inactive = the rest.
# Key:
# [1] = NCI Yeast Anticancer Drug Screen. Data for the rad50 strain (AID 155);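 also: 0% = growth of vehicle-only cultures of the same strain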; details: S. cerevisiae rad50 strain growth inhibition, active compounds read high
# Procedure, shortened: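 Inhibition values express reduced yeast growth in compound-treated cultures relative to vehicle-treated controls.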
# [2] = NCI Yeast Anticancer Drug Screen. Data for the mec2-1 strain (AID 157); details: S. cerevisiae mec2-1 strain, active compounds read high
# Procedure, shortened: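 Strain: mec2-1 (DNA repair/cell cycle alteration). Compound exposure, then growth measured; inhibition expressed relative to vehicle.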
# [3] = NCI Yeast Anticancer Drug Screen. Data for the sgs1 mgt1 strain (AID 161);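 also: 0% = growth of cultures given vehicle only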; details: S. cerevisiae sgs1 mgt1 strain, active compounds read high
# Procedure, shortened: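 Inhibition of yeast growth, normalised to vehicle-treated controls, is reported for a strain bearing genetic alterations in DNA damage repair.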
# [4] = NCI Yeast Anticancer Drug Screen. Data for the cln2 rad14 strain (AID 165);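 also: 0% = growth equal to vehicle treated cultures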; details: S. cerevisiae cln2 rad14 strain, active compounds read high
# Procedure, shortened: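 Compounds are applied to the cln2 rad14 yeast strain, and growth is then compared with that of vehicle-treated cultures to give inhibition.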
# [5] = NCI Yeast Anticancer Drug Screen. Data for the bub3 strain (AID 167); details: S. cerevisiae bub3 mutant strain, active compounds read high
# Procedure, shortened: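 Steps: expose the mutant yeast strain to compound; grow alongside vehicle-treated cultures; measure growth; express inhibition against the vehicle cultures.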
# [6] = NCI Yeast Anticancer Drug Screen. Data for the mlh1 rad18 strain (AID 175); details: S. cerevisiae mlh1 rad18 strain growth inhibition, active compounds read high
# Procedure, shortened: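 Read-out is yeast growth inhibition, calculated against vehicle-only controls. The compound was applied to a strain engineered with DNA damage repair alterations.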
# [7] = at 5.0 µM (retest, dose inferred, filed as 0.5)
# [8] = at 50.0 µM (retest, dose inferred, filed as 5.0)
SMILES,"growth inhibition [1, 7]","growth inhibition [1, 8]",growth inhibition ([1]; at 50.0 µM),"growth inhibition [2, 7]","growth inhibition [2, 8]",growth inhibition ([2]; at 50.0 µM),"growth inhibition [3, 7]","growth inhibition [3, 8]",growth inhibition ([3]; at 50.0 µM),"growth inhibition [4, 7]","growth inhibition [4, 8]",growth inhibition ([4]; at 50.0 µM),"growth inhibition [5, 7]","growth inhibition [5, 8]",growth inhibition ([5]; at 50.0 µM),"growth inhibition [6, 7]","growth inhibition [6, 8]",growth inhibition ([6]; at 50.0 µM)
O=C1C(=O)N(c2ccc(Cl)c(Cl)c2)C(=O)C(=O)C1c1nc2ccccc2o1,21%,98% (active),97.2% (active),17%,98% (active),92.8% (active),27%,95% (active),97.2% (active),22%,90% (active),94.8% (active),3%,96% (active),83.1% (active),14%,95% (active),96.7% (active)
CCC[n+]1ccc(/C=N\NC(N)=S)c2ccccc21,22%,38%,38.2%,19%,36%,-16.4%,21%,38%,6.2%,9%,34%,5.25%,15%,42%,-6.7%,17%,33%,-41.6%
CC(CN(C)C)C(/C=C/c1ccc(Cl)c(Cl)c1)=N\Nc1ccccc1 (centres undefined),2%,96% (active),54.1%,-3%,98% (active),98.7% (active),3%,99% (active),49.3%,3%,96% (active),47.1%,-1%,91% (active),88.4% (active),9%,96% (active),64.6%
COc1ccc2c(c1)C=C([N+](=O)[O-])C(C1OC(C)(C)OC1C1COC(C)(C)O1)O2 (centres undefined),17%,12%,7.3%,22%,24%,65.2%,24%,14%,16.5%,19%,11%,45.1%,48%,43%,0.6%,24%,21%,19.8%
CC(C)(C)C(=O)Nc1ccc2c(c1)C(=O)c1ccccc1C2=O,62%,96% (active),82% (active),44%,85% (active),79.2% (active),44%,91% (active),80.7% (active),38%,75% (active),83.2% (active),46%,71% (active),87.5% (active),62%,96% (active),86.5% (active)
C(=C1/CNC/C(=C/c2ccccc2)C1)/c1ccccc1,11%,99% (active),99.5% (active),17%,99% (active),99.6% (active),16%,96% (active),99.5% (active),27%,99% (active),99.2% (active),6%,99% (active),99.3% (active),-1%,97% (active),99.3% (active)
Clc1cccc(Cl)c1C(Nc1nncs1)Nc1nncs1,0%,85% (active),93.2% (active),-9%,51%,79.8% (active),0%,55%,88.2% (active),8%,42%,72.9% (active),-11%,56%,53%,0%,94% (active),97.3% (active)
CCc1ccccc1NC(=O)C(=O)C(C#N)c1c(Cl)cccc1Cl (centres undefined),-8%,-2%,-26.7%,2%,1%,8.8%,-17%,-33%,20.7%,-6%,4%,-28.7%,1%,0%,12.2%,0%,-1%,14.7%
C1=CC2C(c3cccc4ccccc34)O[C@H]2O1 (some centres undefined),39%,99% (active),98.8% (active),11%,99% (active),98.5% (active),13%,99% (active),98.8% (active),7%,98% (active),98.8% (active),3%,99% (active),98.4% (active),28%,99% (active),98.3% (active)
CC(C)(C)c1cc2c(c(C(C)(C)C)c1O)CC(=O)O2,-6%,74% (active),27.7%,-18%,85% (active),45.5%,-37%,77% (active),57.8%,23%,64%,53.8%,-32%,97% (active),72.5% (active),-3%,84% (active),73.9% (active)
O=S(=O)(O)C(O)c1ccc2ccc3cccc4ccc1c2c34 (centres undefined),12%,95% (active),94.4% (active),-2%,96% (active),95.3% (active),4%,92% (active),67.8%,-4%,84% (active),77.5% (active),-3%,94% (active),97.5% (active),3%,95% (active),97% (active)
C/C(=N\NC(=S)N1CCC(C)CC1)c1cccc2cccnc12,-5%,98% (active),62.6%,-9%,98% (active),-6.1%,0%,98% (active),83.2% (active),-10%,98% (active),14.2%,2%,98% (active),6.05%,-8%,99% (active),6.35%
CCCCNc1ccc(C(=O)OC2CCN(C)CC2)c(Cl)c1,99% (active),96% (active),97% (active),99% (active),97% (active),94.5% (active),99% (active),98% (active),95.9% (active),98% (active),96% (active),84% (active),99% (active),97% (active),96.3% (active),99% (active),96% (active),92.8% (active)
c1ccc2c(c1)cc(C1NCCc3[nH]cnc31)c1ccccc12 (centres undefined),13%,80% (active),47%,-4%,83% (active),1.5%,16%,82% (active),-15.3%,26%,71% (active),30.4%,13%,96% (active),11.1%,-21%,97% (active),61.9%
CCc1c(C(=O)OC)c(C(=O)OC)c(-c2ccccc2)n1CCn1c(CC)c(C(=O)OC)c(C(=O)OC)c1-c1ccccc1,-2%,82% (active),50.1%,-2%,64%,38.2%,-2%,74% (active),28.6%,1%,52%,25.5%,1%,83% (active),98.5% (active),2%,54%,40.4%
CCCCCN(CCCCC)C(=S)Nc1ccccc1,-36%,67%,84.9% (active),-5%,85% (active),80.5% (active),-19%,83% (active),77% (active),-22%,74% (active),80.9% (active),1%,94% (active),87.8% (active),-4%,90% (active),89.4% (active)
CC(=O)OCC1OC(c2cccc3c2c2ccccc2n3S(=O)(=O)c2ccccc2)C(O)C1O (centres undefined),1%,93% (active),17.4%,1%,97% (active),-0.7%,-1%,97% (active),7.15%,2%,98% (active),1.25%,0%,98% (active),7.8%,1%,98% (active),37.9%
Cc1ccc(S(=O)(=O)NNc2nc(N(C)C)nc(N(C)C)n2)cc1,1%,7%,9.15%,7%,14%,5.4%,3%,13%,5.5%,4%,4%,52.2%,-1%,4%,4.4%,2%,8%,3.85%
